Inconclusive results are not listed. Active and inactive are the calls of the source.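 Rule for the calls, unless noted: active = response below a set limit, under 55% cells CD8-positive and vesicle-bound, and CD8 cells' 90th-percentile brightness under 279; inactive = the rest.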
Tests used:
[1] = yeast TOR pathway RPL19A-GFP modulators, primary screen, cell-based, S. cerevisiae, multiplex flow cytometry (AID 1862; in the data active = percent of DMSO control GFP below about 86%;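 note: lower values mimic rapamycin by blocking the RPL19A rise seen in DMSO cells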); conditions: S. cerevisiae RPL19A-GFP strain, flow cytometry fluorescence, 3 h; at 10 µM; stronger effect = lower value
[2] = modulators of MEP2-GFP levels in yeast, primary screen, S. cerevisiae, multiplex flow cytometry (AID 1867;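 active = GFP response, as percent of the DMSO control, above the screen-wide mean plus 3 SD, about 139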;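 note: median GFP channel fluorescence of barcode-gated MEP2-GFP cells measured by flow cytometry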); conditions: S. cerevisiae MEP2-GFP strain, 3 h, at 10 µM, stronger effect = higher value, 100% means same as DMSO wells
[3] = modulators of CIT2-GFP expression in yeast, primary screen, S. cerevisiae, GFP fusion, multiplex flow cytometry (AID 1870;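 active = percent response above a set limit, the screen-wide mean plus 3 SD, cut at about 130% in these data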;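 note: barcoded CIT2-GFP strain pooled with four other GFP strains with rapamycin as positive control; median GFP fluorescence per well over plate mean of DMSO wells so 100% = DMSO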); conditions: 3 h, at 10 µM, stronger effect = higher value
[4] = modulators of LAP4-GFP expression in yeast, primary screen, S. cerevisiae, multiplex flow cytometry (AID 1873;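 active = GFP signal, as percent of the solvent control, above the screen mean plus 3 SD, about 149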); conditions: 3 h, at 10 µM, stronger effect = higher value
[5] = modulators of AGP1-GFP expression in yeast TOR pathway, primary screen, cell-based, multiplex flow cytometry, S. cerevisiae (AID 1887;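 active = GFP signal above the screen-wide mean plus 3 SD, that is over about 124.5% of the solvent control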;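 note: AGP1-GFP fusion strain of S. cerevisiae within a five-strain barcoded multiplex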); conditions: 3 h, at 10 µM, stronger effect = higher value
[6] = inhibitors of CD8+ T cell-vesicle binding, pilot screen, LFA-1/ICAM-1 modulator project, MLPCN validation set, flow cytometry (AID 2523); conditions: 2C mouse CD8+ T cells, at 7 µM, stronger effect = lower value; double positive events: measured here: CD8+/vesicle+ event percentage;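 for vesicle binding response: mean PE anti-B7-1 fluorescence of CD8+ cells relative to row control; 100% = QL9-loaded vesicles with DMSO vehicle in the same plate row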
[7] = target: Integrin beta-1 (Homo sapiens) + Integrin alpha-4 (Homo sapiens) (UniProt P13612+P05556); assay: inhibition of HUTS-21 binding to VLA-4, pilot screen, VLA-4 allosteric modulator project, U937 cells, HUTS-21 mAb, flow cytometry, validation set (AID 2674;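 active = inhibition above 50%, about 3 SD of the validation set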;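 note: antibody binding induced by the VLA-4 ligand LDV present at three times its Kd; 0% = LDV ligand with antibody and no compound and 100% = antibody without LDV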); conditions: HUTS-21 LIBS mAb binding, at 6.7 µM, stronger effect = higher value, binding induced by LDV ligand
[8] = superoxide lowering in aged yeast cells, pilot screen, validation compound set (AID 2706;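 active = superoxide response below 65% of plate, a cut near 3 SD across the whole screen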;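 note: yeast exposed to compound for one week at 30 degrees C before staining; 100% = mean of all compound wells on the same plate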); conditions: S. cerevisiae aging, superoxide DHE fluorescence; at 10 µM; stronger effect = lower value
[9] = target: Beta-adrenergic receptor kinase 1 (Homo sapiens) (UniProt P25098); assay: GRK2 binders displacing RNA aptamer, biochemical, validation, human GRK2, bead flow cytometry (AID 488806;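 active = aptamer binding inhibition above 30%, about 3 SD of noise from non-fluorescent compounds; inactive = inhibition at or below 30%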); conditions: bead-bound GRK2, FAM-aptamer displacement, at 10 µM, stronger effect = higher value
[10] = target: Beta-2 adrenergic receptor (Homo sapiens) (UniProt P07550); assay: beta2AR agonists driving receptor internalization, pilot screen, cell-based, FAP fluorogen, flow cytometry, validation set (AID 504459;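 active = percent response above 42, roughly 3 SD of non-fluorescent test compounds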;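 note: agonist-driven loss of surface beta2AR via internalization measured by FAP dye flow cytometry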); conditions: Am2.2-beta2AR cells, FAP surface receptor flow cytometry; at 10 µM; stronger effect = higher value
[11] = target: AP-2 complex subunit beta (Homo sapiens) (UniProt P63010); assay: inhibitors of arrestin peptide binding to AP2, pilot screen, biochemical, validation set, GST-AP2 beads, flow cytometry (AID 504541;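 active = inhibition above 54%, about 3 SD of non-fluorescent compounds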;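 note: AP2 carries R879A mutation and is captured from E. coli lysate; bead-bound FITC arrestin peptide fluorescence measuring arrestin peptide binding to AP2; 0% = DMSO wells and 100% = excess unlabeled arrestin peptide control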); conditions: FITC arrestin peptide, at 10 µM, stronger effect = higher value, AP2 beta2 appendage fragment, R879A mutant
[12] = yeast V-ATPase proton transport modulators, S. cerevisiae, pHLuorin, HTS validation (AID 504600; in the data active = response above about 15%;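 note: plate controls were DMSO for no effect and reference compound for full effect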); conditions: S. cerevisiae pHLuorin cytosolic pH, at 10 µM, stronger effect = higher value
[13] = test system: anti-desmoglein-3 scFv antibody binding to human DSG3; assay: inhibitors of anti-DSG3 scFv binding to DSG3, pilot screen, biochemical, validation compound set, bead-based, flow cytometry (AID 588368;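 active = binding below the plate cutoff, the plate median minus 3 SD, with a reading above zero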;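 note: signal is the median channel fluorescence of bead-bound GFP antibody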); conditions: Protein G beads, DSG3-Fc, scFv-GFP binding, at 10 µM, stronger effect = lower value
[14] = inhibitors of fungal efflux pumps CDR1, CDR2, MDR1, pilot screen, validation compound set, multiplex, phenotypic (AID 588506;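 active = efflux inhibition above 0.42, the validation set average plus 4 SD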;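 note: Nile Red retained in cells so higher fluorescence means more efflux inhibition; 0 = negative control wells and 1 = enniatin B 25 µM full block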); conditions: S. cerevisiae pump-expressing triplex, Nile Red efflux flow cytometry; at 10 µM; stronger effect = higher value; the pumps come from Candida albicans
[15] = target: ATP-binding cassette sub-family B member 6 (Homo sapiens) (UniProt Q9NP58); assay: ABCB6 transporter inhibitors, pilot screen, K562-ABCB6 cells, flow cytometry, validation set (AID 588550;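 active = inhibition above the screen-wide mean plus 3 SD, about 51%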;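 note: 0% = DMSO wells and 100% = benzethonium chloride 70 µM positive control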); conditions: K562-ABCB6 porphyrin accumulation, 1 h, at 10 µM, stronger effect = higher value
[16] = promoters of myeloid differentiation in arrested cells, primary screen, cell-based, GFP/MAC1 double positive, flow cytometry, validation set (AID 588685;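 active = differentiation response of at least 50%, scaled between solvent and reference control, from cells with both markers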;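 note: compound exposure lasts four days before antibody staining and flow analysis; 0% = DMSO wells and 100% = 5 µM fulvestrant positive control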); conditions: ER-HoxA9 marrow cells, stronger effect = higher value, normalized: vehicle 0, fulvestrant 100

Sequence of ATP-binding cassette sub-family B member 6 (Homo sapiens) (Q9NP58 whole entry, looked up): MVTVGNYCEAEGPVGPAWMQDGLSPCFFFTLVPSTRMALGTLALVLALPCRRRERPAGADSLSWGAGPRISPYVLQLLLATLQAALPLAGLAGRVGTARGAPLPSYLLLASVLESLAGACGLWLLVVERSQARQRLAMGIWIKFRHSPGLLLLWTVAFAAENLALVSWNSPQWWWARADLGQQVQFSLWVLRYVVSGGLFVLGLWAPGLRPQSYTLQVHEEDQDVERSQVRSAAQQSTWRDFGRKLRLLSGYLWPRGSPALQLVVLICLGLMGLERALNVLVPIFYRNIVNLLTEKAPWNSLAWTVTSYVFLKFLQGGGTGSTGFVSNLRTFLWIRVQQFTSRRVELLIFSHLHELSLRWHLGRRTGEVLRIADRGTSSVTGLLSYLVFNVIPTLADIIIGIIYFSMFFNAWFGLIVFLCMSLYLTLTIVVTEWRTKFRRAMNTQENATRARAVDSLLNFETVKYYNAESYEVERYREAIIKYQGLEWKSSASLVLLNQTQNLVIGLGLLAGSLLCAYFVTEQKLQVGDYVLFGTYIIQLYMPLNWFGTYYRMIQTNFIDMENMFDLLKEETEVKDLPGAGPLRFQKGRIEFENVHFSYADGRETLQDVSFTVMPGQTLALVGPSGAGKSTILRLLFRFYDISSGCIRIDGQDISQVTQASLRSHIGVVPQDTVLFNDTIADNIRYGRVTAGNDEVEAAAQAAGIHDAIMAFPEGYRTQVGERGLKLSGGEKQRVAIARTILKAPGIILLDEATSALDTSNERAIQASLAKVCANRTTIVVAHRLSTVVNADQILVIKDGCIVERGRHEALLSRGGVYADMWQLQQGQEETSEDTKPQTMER
Sequence of Beta-2 adrenergic receptor (Homo sapiens) (P07550 whole entry, looked up): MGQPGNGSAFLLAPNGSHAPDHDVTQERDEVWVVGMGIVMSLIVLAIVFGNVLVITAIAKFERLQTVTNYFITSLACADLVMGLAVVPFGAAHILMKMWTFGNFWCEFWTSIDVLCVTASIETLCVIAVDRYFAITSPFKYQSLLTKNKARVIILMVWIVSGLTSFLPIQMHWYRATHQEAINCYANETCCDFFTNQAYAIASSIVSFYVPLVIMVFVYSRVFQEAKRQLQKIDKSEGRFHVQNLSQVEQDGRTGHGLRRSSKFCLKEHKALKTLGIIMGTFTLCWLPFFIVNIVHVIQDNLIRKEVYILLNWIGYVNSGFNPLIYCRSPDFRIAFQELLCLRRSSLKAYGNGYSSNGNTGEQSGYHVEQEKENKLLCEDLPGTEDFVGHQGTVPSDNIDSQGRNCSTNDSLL
Sequence of Integrin beta-1 (Homo sapiens) + Integrin alpha-4 (Homo sapiens) (P05556 whole entry, looked up): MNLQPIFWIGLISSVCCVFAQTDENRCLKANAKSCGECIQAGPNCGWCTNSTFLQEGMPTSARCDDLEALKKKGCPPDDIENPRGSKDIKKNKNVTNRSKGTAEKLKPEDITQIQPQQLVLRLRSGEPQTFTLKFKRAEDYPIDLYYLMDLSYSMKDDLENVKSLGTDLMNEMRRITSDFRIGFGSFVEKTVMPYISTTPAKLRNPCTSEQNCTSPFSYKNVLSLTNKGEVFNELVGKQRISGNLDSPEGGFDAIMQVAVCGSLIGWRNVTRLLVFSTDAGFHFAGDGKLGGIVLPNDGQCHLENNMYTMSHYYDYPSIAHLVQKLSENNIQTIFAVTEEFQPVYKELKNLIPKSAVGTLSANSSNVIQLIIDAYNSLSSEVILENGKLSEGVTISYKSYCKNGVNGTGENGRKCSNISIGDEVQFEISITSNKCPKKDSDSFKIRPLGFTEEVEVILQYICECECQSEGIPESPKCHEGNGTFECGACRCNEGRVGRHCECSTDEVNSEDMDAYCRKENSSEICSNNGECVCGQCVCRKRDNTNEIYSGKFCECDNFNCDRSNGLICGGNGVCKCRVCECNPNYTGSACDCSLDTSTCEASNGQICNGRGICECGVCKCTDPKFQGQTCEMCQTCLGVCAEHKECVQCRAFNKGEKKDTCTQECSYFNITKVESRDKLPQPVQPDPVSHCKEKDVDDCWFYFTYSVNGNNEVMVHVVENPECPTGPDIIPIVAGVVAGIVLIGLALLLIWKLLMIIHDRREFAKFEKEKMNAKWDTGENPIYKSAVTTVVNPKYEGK
Sequence of Integrin beta-1 (Homo sapiens) + Integrin alpha-4 (Homo sapiens) (P13612 whole entry, looked up): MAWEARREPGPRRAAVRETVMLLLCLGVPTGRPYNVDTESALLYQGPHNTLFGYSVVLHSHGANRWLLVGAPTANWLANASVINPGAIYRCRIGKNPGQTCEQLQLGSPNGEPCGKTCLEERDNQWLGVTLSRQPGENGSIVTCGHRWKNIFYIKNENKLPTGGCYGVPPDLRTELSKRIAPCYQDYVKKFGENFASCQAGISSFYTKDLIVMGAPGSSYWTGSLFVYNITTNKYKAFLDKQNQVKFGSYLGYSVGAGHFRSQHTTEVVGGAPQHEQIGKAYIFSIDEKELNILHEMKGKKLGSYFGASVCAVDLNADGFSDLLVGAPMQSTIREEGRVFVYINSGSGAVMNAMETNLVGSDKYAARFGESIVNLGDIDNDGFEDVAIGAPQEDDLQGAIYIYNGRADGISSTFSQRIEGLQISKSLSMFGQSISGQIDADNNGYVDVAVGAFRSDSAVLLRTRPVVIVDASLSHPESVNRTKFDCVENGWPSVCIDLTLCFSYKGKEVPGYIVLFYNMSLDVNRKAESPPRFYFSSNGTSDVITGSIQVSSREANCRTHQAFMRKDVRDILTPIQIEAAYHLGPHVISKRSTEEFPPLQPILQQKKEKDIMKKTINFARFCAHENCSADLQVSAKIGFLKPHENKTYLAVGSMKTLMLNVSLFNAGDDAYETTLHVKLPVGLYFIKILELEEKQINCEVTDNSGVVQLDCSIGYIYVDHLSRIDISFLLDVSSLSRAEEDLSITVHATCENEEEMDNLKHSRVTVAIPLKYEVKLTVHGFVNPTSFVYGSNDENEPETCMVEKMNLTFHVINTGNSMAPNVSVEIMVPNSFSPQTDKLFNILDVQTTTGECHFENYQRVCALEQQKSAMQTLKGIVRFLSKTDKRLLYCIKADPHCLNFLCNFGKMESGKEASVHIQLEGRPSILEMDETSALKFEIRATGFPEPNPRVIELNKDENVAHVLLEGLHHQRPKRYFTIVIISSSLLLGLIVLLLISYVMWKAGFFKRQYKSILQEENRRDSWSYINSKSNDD
Sequence of AP-2 complex subunit beta (Homo sapiens) (P63010 whole entry, looked up, the tested form may be a part, one chain of several): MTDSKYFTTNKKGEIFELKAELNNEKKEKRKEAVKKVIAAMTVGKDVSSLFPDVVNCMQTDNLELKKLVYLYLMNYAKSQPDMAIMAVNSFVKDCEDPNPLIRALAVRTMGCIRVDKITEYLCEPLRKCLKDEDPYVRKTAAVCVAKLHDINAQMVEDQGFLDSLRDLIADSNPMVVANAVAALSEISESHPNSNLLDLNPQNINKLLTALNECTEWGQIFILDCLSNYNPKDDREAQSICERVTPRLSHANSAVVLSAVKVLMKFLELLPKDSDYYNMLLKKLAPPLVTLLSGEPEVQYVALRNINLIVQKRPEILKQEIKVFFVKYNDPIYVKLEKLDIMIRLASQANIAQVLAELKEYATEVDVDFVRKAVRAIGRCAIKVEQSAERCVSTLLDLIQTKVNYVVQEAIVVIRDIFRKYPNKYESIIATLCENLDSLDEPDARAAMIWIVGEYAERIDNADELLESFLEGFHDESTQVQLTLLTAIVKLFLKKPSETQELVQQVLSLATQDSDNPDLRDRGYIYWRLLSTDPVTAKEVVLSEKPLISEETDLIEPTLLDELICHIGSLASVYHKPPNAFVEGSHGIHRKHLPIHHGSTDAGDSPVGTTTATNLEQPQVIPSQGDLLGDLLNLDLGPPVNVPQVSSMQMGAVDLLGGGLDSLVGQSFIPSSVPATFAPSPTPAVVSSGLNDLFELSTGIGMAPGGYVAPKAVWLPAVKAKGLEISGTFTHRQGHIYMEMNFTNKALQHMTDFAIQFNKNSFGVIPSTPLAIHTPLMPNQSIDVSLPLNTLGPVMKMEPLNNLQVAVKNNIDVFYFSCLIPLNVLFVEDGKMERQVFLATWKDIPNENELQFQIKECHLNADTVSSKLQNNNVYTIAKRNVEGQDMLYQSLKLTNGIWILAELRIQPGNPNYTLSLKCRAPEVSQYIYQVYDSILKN
Sequence of Beta-adrenergic receptor kinase 1 (Homo sapiens) (P25098 whole entry, looked up): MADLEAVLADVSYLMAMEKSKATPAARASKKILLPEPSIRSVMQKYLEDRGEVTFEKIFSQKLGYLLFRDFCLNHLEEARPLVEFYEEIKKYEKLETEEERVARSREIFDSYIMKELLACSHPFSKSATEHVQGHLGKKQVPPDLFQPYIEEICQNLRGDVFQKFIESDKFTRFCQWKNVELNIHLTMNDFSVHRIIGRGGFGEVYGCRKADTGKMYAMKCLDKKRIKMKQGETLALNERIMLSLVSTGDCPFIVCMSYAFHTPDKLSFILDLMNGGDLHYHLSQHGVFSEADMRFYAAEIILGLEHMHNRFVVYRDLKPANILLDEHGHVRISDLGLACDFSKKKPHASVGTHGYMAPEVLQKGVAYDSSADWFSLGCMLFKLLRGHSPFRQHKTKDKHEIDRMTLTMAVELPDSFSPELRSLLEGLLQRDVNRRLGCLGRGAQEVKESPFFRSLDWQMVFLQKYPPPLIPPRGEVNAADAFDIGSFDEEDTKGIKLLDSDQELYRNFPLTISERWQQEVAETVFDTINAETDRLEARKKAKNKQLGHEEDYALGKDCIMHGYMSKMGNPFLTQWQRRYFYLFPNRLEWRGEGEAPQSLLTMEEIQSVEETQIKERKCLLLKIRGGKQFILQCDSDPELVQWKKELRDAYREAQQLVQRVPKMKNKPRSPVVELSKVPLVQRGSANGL

CC(=O)N/C(=C/c1ccc2c(c1)OCO2)C(=O)NCCO
61.5%: double positive events [6]
inactive: percent of DMSO control GFP [1] 98.2% | GFP response vs DMSO [2] 106% | percent response of DMSO control [3] 93.9% | GFP response vs DMSO [4] 111% | GFP response, % of DMSO [5] 106% | vesicle binding response [6] 3870% | inhibition [7] -5.89% | superoxide response (% of plate) [8] 106% | aptamer binding inhibition [9] 0% | response [10] 2.49% | inhibition [11] -4.62% | response [12] 1.75% | binding (% of control) [13] 97.4% | efflux inhibition (fraction of control) [14] -0.42 | inhibition [15] 2% | differentiation response [16] -5.6%

CCOC(=O)C1=C[C@]2(CC)CCCN3CCc4c(n1c1ccccc41)[C@@H]32
56.4%: double positive events [6]
inactive: percent of DMSO control GFP [1] 98.4% | GFP response vs DMSO [2] 107% | percent response of DMSO control [3] 96.6% | GFP response vs DMSO [4] 104% | GFP response, % of DMSO [5] 96.5% | vesicle binding response [6] 43.9% | inhibition [7] -4.6% | superoxide response (% of plate) [8] 92.5% | aptamer binding inhibition [9] -1% | response [10] -5% | inhibition [11] -10.5% | response [12] 4.61% | binding (% of control) [13] 97.2% | efflux inhibition (fraction of control) [14] -0.23 | inhibition [15] 8% | differentiation response [16] -3.67%

N/C(=N\OC(=O)/C=C/c1ccccc1)c1ccc(Br)cc1
65%: double positive events [6]
inactive: percent of DMSO control GFP [1] 103% | GFP response vs DMSO [2] 106% | percent response of DMSO control [3] 107% | GFP response vs DMSO [4] 101% | GFP response, % of DMSO [5] 94.2% | vesicle binding response [6] 195% | inhibition [7] -3.57% | superoxide response (% of plate) [8] 107% | aptamer binding inhibition [9] 3% | response [10] 0.58% | inhibition [11] 40.4% | response [12] -3.5% | binding (% of control) [13] 100% | efflux inhibition (fraction of control) [14] -0.01 | inhibition [15] 13% | differentiation response [16] -3.67%

CC(C)c1cc(=O)oc2c3c4c(cc12)CCCN4CCC3
59.3%: double positive events [6]
active: response [10] 46% | response [12] 21.6%
inactive: percent of DMSO control GFP [1] 104% | GFP response vs DMSO [2] 99.6% | percent response of DMSO control [3] 99.6% | GFP response vs DMSO [4] 78.6% | GFP response, % of DMSO [5] 90.6% | vesicle binding response [6] 145% | superoxide response (% of plate) [8] 97.7% | aptamer binding inhibition [9] 9% | inhibition [11] -43.1% | binding (% of control) [13] 98.7% | efflux inhibition (fraction of control) [14] 0.3 | inhibition [15] 2% | differentiation response [16] -21.6%

N#C/C(=C\c1ccc(O)c(O)c1)C(=O)NCCCc1ccccc1
62.1%: double positive events [6]
inactive: percent of DMSO control GFP [1] 102% | GFP response vs DMSO [2] 101% | percent response of DMSO control [3] 98.3% | GFP response vs DMSO [4] 108% | GFP response, % of DMSO [5] 116% | vesicle binding response [6] 206% | inhibition [7] -13% | superoxide response (% of plate) [8] 93.6% | aptamer binding inhibition [9] -1% | response [10] 13.4% | inhibition [11] 25.2% | response [12] -4.8% | binding (% of control) [13] 103% | efflux inhibition (fraction of control) [14] 0.08 | inhibition [15] -1% | differentiation response [16] 3.88%

COc1cc(OC)c(-c2nc3cnccc3n2C)cc1OC
inactive: percent of DMSO control GFP [1] 104% | GFP response vs DMSO [2] 100% | percent response of DMSO control [3] 115% | GFP response vs DMSO [4] 103% | GFP response, % of DMSO [5] 102% | vesicle binding response [6] 192% | inhibition [7] -4.6% | superoxide response (% of plate) [8] 97% | aptamer binding inhibition [9] 0% | response [10] -4.1% | inhibition [11] -2.31% | response [12] 4.97% | binding (% of control) [13] 97.6% | efflux inhibition (fraction of control) [14] -0.01 | inhibition [15] -11% | differentiation response [16] 3.18%
61.8%: double positive events [6]

Source: PubChem BioAssay
